This note sets out measurements from PubChem BioAssay AID2685 (National Center for Advancing Translational Sciences (NCATS), 2010).

Hit rate of the full screen: of about 320,000 compounds, about 2,100 (0.66%) were called active. Inconclusive results (about 53%) are left out. The call rests on the fitted dose curve; in most records, active means well fitted inhibition curve with a large enough effect in the signal ratio, with a control signal flat (not every such curve was filed as active); inconclusive means small, poorly fitted or top-dose-only effect, or effect the other way, or a change in a side signal; inactive means flat fitted curve, though single readings scatter; the % refers to the signal ratio. The full list was thinned out, with actives kept by preference.
Potency means the concentration at half of the fitted maximal effect.

The experiment can be described thus: qHTS Assay for Lipid Storage Modulators in Drosophila S3 Cells.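 On cell number change: cells counted by Cell Tracker Red CMTPX staining in the red channel.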 As to conditions: BODIPY lipid droplet fluorescence, 18-24 h, cells fed with added oleic acid; cell number change: measured here: cell count max response; series mostly up to 46.1 µM. Summed up:
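Drosophila S3 cells got compounds at several concentrations plus oleic acid (400 uM solution). Laser-scanning cytometry with 488 nm excitation read lipid droplets at 500-530 nm and cells at 575-640 nm. Percent activity was relative to 20 uM Triacsin C.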
Background: Quantitative high-throughput screening tests each substance at several concentrations.
Regarding `NC(=O)C1=C[C@@H](c2coc3ccccc3c2=O)C[C@@H](OCc2ccc(CO)cc2)O1`, the Potency result was “inactive” and the cell number change was found to be 16%.

For the molecule `CC(C)CNC(=O)c1ccc(Cl)c(Cl)c1`, the Potency entry is “inactive” and the cell number change was -14.4%. For `Clc1ccc(N2CCN(Cc3ccco3)CC2)cc1` the same measures were “inactive” and 9.59%. For `O=C(Nn1c(=O)[nH]c2ccsc2c1=O)c1ccccc1`, the Potency result was “inactive” and the cell number change was -16.2%.

With `COc1ccc(CCNC(=O)CCOc2cc(C)ccc2C)cc1OC`, the Potency result is “inactive” and the cell number change came to -23.2%. The matching figures for `COc1ccc(CNC(=O)OCCN2CCN(S(=O)(=O)c3ccc(C)cc3)CCC2=O)cc1`: “inactive” and 22.9%. As for `N=c1c(C(=O)NCc2ccco2)cc2c(=O)n3ccccc3nc2n1C1CCCC1`, the Potency was 0.651 µM (active) and the cell number change was 10.3%. The matching figures for `Cc1ccc(NC(=O)CS(=O)CC(=O)N(CC(=O)NC(C)(C)C)c2cccc(C)c2C)cc1` (stereo not given): “inactive” and 1.3%.

`CN(c1ccccc1)S(=O)(=O)c1ccc(C(=O)NCc2ccccc2F)cc1`: the Potency was 13 µM (active) and the cell number change was -21.4%. Consider `COc1ccc(/C=N/NC(=O)c2cccc(NC(=O)c3ccccc3Cl)c2)cc1`, for which the Potency entry is “inactive” and the cell number change came out at -0.417%. For `Cc1ccc(S(=O)(=O)Nc2ccc(-c3ccc4nncn4n3)cc2)cc1` the same measures were “inactive” and -22.1%. The matching figures for `CCC(C(=O)NC1CCCCC1)n1c2ccccc2c2nc(=O)cc(C)n21` (stereo not given): “inactive” and 1.33%. The matching figures for `COc1cccc(C2CC(c3cccs3)=NN2C(=O)CSc2nc3ccccc3o2)c1OC` (stereo not given): “inactive” and 8.7%. Consider `COc1ccc(N2C(=O)C(CC(=O)Nc3ccccc3)N(CCc3ccc(OC)c(OC)c3)C2=O)cc1` (stereo not given), for which the Potency entry is “inactive” and the cell number change was determined as 0.202%. The matching figures for `CC(O)c1nc2ccc(C(=O)O)cc2[nH]1` (stereo not given): “inactive” and -0.214%. `Cc1cc(OC(C)C(=O)N2CCN(c3ccccc3)CC2)c2c(C)c(C)c(=O)oc2c1` (stereo not given): the Potency entry was “inactive” and the cell number change was determined as 5.19%. For the molecule `CCN(CC)S(=O)(=O)c1ccc(N2CCOCC2)c(NS(=O)(=O)c2ccc(C)c(C)c2)c1`, the Potency result is “inactive” and the cell number change came to 16%. In the case of `O=C(Nc1ccc(Cl)cc1)C1C2CCC3C(CCC21)C3(Cl)Cl` (stereo not given), the Potency result is “inactive” and the cell number change is -4.94%. In the case of `O=C(Sc1ccccc1)c1cccc(Cn2cc(C(F)(F)F)ccc2=O)c1`, the Potency result is “inactive” and the cell number change was 1.6%. With `Cc1nnc(NC(=O)CSc2nc3ccccc3o2)s1`, the Potency result was “inactive” and the cell number change is -14%.

`O=C(O)CSc1nc2sc3c(c2c(=O)n1-c1ccccc1)CCC3`: the Potency entry is “inactive” and the cell number change was 10.3%. Take `Cc1ccc(-c2csc3ncnc(SCC(=O)c4ccc5c(c4)OCCO5)c23)cc1`: the Potency is 5.17 µM (active) and the cell number change is -23.9%.

Take `CCCCNC(=O)C1CCN(S(=O)(=O)c2cnc[nH]2)CC1`: the Potency is 18.4 µM (active) and the cell number change came to -1.76%.

Regarding `COc1ccc(S(=O)(=O)Nc2cccc(-n3cnnn3)c2)cc1`, the Potency result was “inactive” and the cell number change was found to be -4.25%. Take `COc1ccc(CCNC(=O)CSc2c[nH]c3ccccc23)cc1OC`: the Potency result is “inactive” and the cell number change came to 5.06%. For `CCOC(=O)C1=C(COc2ccccc2)NC(=O)NC1c1cccc([N+](=O)[O-])c1` (stereo not given) the same measures were 9.2 µM (active) and 3.89%. The matching figures for `O=C(CCc1c[nH]c2ccccc12)N1CCCCCCC1`: “inactive” and -19.1%. For `Cn1c(CC(=O)NCCO)c(Sc2ccccc2)c2ccccc21` the same measures were “inactive” and -10.3%. Turning to `Cc1cc(C)cc(NC(=O)CCCN2C(=O)C(c3ccccc3)Oc3cccnc32)c1` (stereo not given), the Potency is -12%. For the molecule `CC(=O)n1cc([C@@H]2C=C(C(=O)NCc3ccccc3)O[C@H](OCCCCO)C2)c2ccccc21`, the Potency entry was “inactive” and the cell number change is -1.9%.

Consider `Cc1ccc(-n2nnnc2SCCNS(=O)(=O)c2ccccc2)cc1C`, for which the Potency entry was “inactive” and the cell number change amounted to -14.2%. For `Cc1cc(C)n2nc(C(=O)NNC(=O)c3ccccc3)nc2n1`, the Potency result was “inactive” and the cell number change is 14%. Take `COc1ccc(-c2ccc(CCC(=O)O)n2-c2ccccc2O)cc1`: the Potency result was “inactive” and the cell number change was found to be 6.08%. As for `CC(=O)c1cccc(NC(=O)C2=CC(c3cccs3)=NS(=O)(=O)N2C)c1`, the Potency result was “inactive”. On the same count and under the same terms, as for `CCN(CC)c1nc(SCC(=O)O)nc(N(CC)CC)n1`, the entry is “inactive”.

Consider `CN(C)c1ccc(/C=C/C(=O)c2cc(Cl)ccc2O)cc1`, for which the Potency was 4.11 µM (active) and the cell number change is -22.6%. The matching figures for `O=C(NC1=NCCS1)c1ccccc1Cl`: “inactive” and -14.3%.

Take `N#C/C(=C\c1ccccc1Cl)C(=O)Nc1ccccn1`: the Potency is 25.9 µM (active) and the cell number change was determined as 7.44%.

On to `Cc1ccc(/C=N/NC(=O)c2ccc(Br)o2)s1`, for which the Potency is 3.66 µM (active) and the cell number change was -8.7%. Consider `O=C(CC1SC(=Nc2ccc(OC(F)F)cc2)N(CCC2=CCCCC2)C1=O)Nc1ccccc1F` (stereo not given), for which the Potency result is “inactive” and the cell number change came to -16.7%.

Consider `Cc1ccc(S(N)(=O)=O)c(C)c1-n1cnnn1`, for which the Potency result is “inactive” and the cell number change is 3.24%. Turning to `C=C(C)CSc1nnc([C@@H]2CCCN2C(=O)OC(C)(C)C)o1`, the Potency entry is “inactive” and the cell number change was found to be 9.31%. For `O=C(CCCOc1ccccc1)Nc1cccc(S(=O)(=O)N2CCCCCC2)c1` the same measures were 0.651 µM (active) and -1%. As to `COc1ccc(NS(=O)(=O)c2ccc(N3CCN(CCO)CC3)c([N+](=O)[O-])c2)cc1`, the Potency is 10.3 µM (active) and the cell number change was -29.2%.
